An excerpt weighted towards active compounds, which were near 1.5% of everything screened.
TPT1 inh: Candida albicans TPT1 enzyme inhibitors, primary screen, biochemical, fluorescence polarization | tRNA 2'-phosphotransferase TPT1 (Candida albicans SC5314) | recombinant caTPT1, FP RNA substrate dephosphorylation | AID 1962, 2009 | 0.81% of 300,000 active | inhibition, % at 5 µM;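 active = inhibition above the mean of all tested compounds plus 3 SD, set per screening campaign, cut at about 24% in these data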;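 note: plate controls were DMSO alone for no effect and ferristatin control at 100 nM for full effect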
CRFBP-R2 agonist: agonists of CRF-BP/CRF-R2 complex, primary screen, cell-based, HEK293, calcium dye fluorescence, uHTS. CRF-binding protein / CRF receptor 2 complex (human). activation, % at 13.2 µM. calcium dye fluorescence (FLIPR); percent of saturating CRF peptide response. 0.46% of 350,000 active;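 active = activation of at least 50%, plus an integration ratio under a set limit after plate pattern correction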;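 note: plate controls were neutral control wells without compound for no effect and CRF at EC100 for full effect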
IDE inh: human IDE inhibitors in live cells, primary screen, fluorescence polarization, HEK cells, FAbetaB substrate. Insulin-degrading enzyme (Homo sapiens), P14735. FAbetaB cleavage. inhibition, % at 5.59 µM. 0.41% of 320,000 active. AID 434962, 2010;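 active = percent inhibition above the average of all tested compounds plus 3 SD, set per screening campaign, cut at about 16% in these data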;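 note: IDE supplied by intact live HEK cells; FP after avidin binding of uncleaved biotin substrate so inhibition keeps polarization high; 0% = DMSO wells and 100% = 60 µM reference IDE inhibitor Ii1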
cardiac RTF act: cardiac RTF calcium sensitivity activators, primary screen, biochemical, IANBD-TnC fluorescence, EC20 calcium; Troponin I, cardiac muscle (Homo sapiens) + Troponin T, cardiac muscle (Homo sapiens) + …; IANBD-labeled TnC RTF fluorescence at EC20 calcium; 0% EC20 calcium, 100% full calcium; activation, % at 7.2 µM; 0.24% of 340,000 active;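 active = activation above the mean over all tested compounds plus 3 SD, cut at about 30% in these data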;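 note: rise in fluorescence read as greater calcium sensitivity of cardiac thin filaments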
RTF Ca sens inh: cardiac RTF calcium sensitivity inhibitors, primary screen, biochemical, IANBD-TnC fluorescence, EC70 calcium | AID 493244, 2011 | 0.12% of 340,000 active | IANBD-labeled cardiac RTF, Ca2+ fluorescence | inhibition, % at 7.15 µM;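 active = inhibition above the mean inhibition of all tested compounds plus 3 SD, cut at about 17% in these data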;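 note: assay run at fixed EC70 calcium of 1.6 mM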
IDE cell activ: human IDE activators in live cells, primary screen, fluorescence polarization, HEK cells, FAbeta-B substrate | AID 493087, 2011 | 0.073% of 340,000 active | Insulin-degrading enzyme (Homo sapiens), P14735 | FAbeta-B cleavage; 0% vehicle, 100% cell-free pure enzyme wells | activation, % at 5.96 µM;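 active = activation above the mean of all tested compounds plus 3 SD, set per screening campaign, cut at about 17% in these data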
TPT1 inh confirm: Candida albicans TPT1 inhibitors, confirmation, biochemical, fluorescence polarization, triplicate; shares compounds with TPT1 inh; recombinant caTPT1, RNase T1 coupled; inhibition, % at 5 µM; 74% of 2,400 active; AID 2149, 2009;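 active = inhibition above the primary screen limit, the mean inhibition of all tested compounds plus 3 SD, cut at about 25% in these data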
RNase T1 counter: RNase T1 inhibitors, counter-screen for TPT1 inhibitor project, biochemical, fluorescence polarization; shares compounds with TPT1 inh; 83% of 2,400 active; inhibition, % at 5 µM; AID 2153, 2009; RNase T1 cleavage, 1536-well;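 active = inhibition above the solvent-only control well mean plus 3 SD, limit set per screening run, cut at about 23% in these data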;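 note: plate controls were DMSO wells with enzyme for no effect and wells without RNase T1 for full effect; inhibitors block cleavage so intact labeled substrate keeps polarization high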
Target sequence (P00651 whole entry, looked up): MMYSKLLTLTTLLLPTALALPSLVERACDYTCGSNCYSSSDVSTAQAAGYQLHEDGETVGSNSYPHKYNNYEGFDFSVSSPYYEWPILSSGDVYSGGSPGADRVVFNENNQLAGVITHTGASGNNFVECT
* marks the source's active call; other numbers are inactive results; i = inactive; / = not tested or not shown.

SMILES | TPT1 inh | CRFBP-R2 agonist | IDE inh | cardiac RTF act | RTF Ca sens inh | IDE cell activ | TPT1 inh confirm | RNase T1 counter
COc1cccc(CN2CCN(C(=S)NCc3ccc(Cl)cc3)CC2)c1 | 0 | 3 | -7 | 1 | 1 | 8 | / | /
O=[N+]([O-])c1ccc(N/N=C/c2c[nH]c3ccccc23)c(S(=O)(=O)Nc2ccc(Cl)cc2)c1 | 36* | 94* | 1 | 5 | -7 | 1 | 107* | 108*
COCCCNC(=O)CCN1N=C(c2ccccc2)CCC1=O | 0 | 3 | -2 | -3 | -7 | 1 | / | /
CCN(CC)c1nc(C)c(C(=S)Nc2cc([N+](=O)[O-])ccc2Cl)s1 | 28* | 23 | 2 | 13 | -15 | -11 | 61* | 73*
Cc1ccc(OC(=O)c2cccc(S(=O)(=O)N3CCCC3)c2)c(-n2nc3ccccc3n2)c1 | -5 | 1 | 12 | -3 | -1 | 3 | / | /
O=C(O)CCCCCN1C(=O)/C(=C\c2ccc(-c3ccc(Cl)cc3)o2)SC1=S | 27* | 114* | -3 | 12 | 7 | 7 | 65* | 81*
COc1ccc(CCn2c(N)c(C(=O)NCc3ccco3)c3nc4ccccc4nc32)cc1 | 4 | 6 | -3 | 3 | -7 | 4 | / | /
COC(=O)c1sccc1NC(=O)c1ccc(OC)cc1 | 63* | 0 | -3 | -1 | -5 | 1 | 4 | 5
COc1ccccc1NS(=O)(=O)c1cc([N+](=O)[O-])ccc1N/N=C/c1c(C)[nH]c2ccccc12 | 101* | 37 | 8 | 17 | -27 | -4 | 104* | 107*
C[C@@H]1CN([C@@H](C)CO)C(=O)CCCn2nncc2CO[C@@H]1CN(C)S(=O)(=O)c1ccc(F)cc1 | / | 0 | / | / | / | / | / | /
CC1CC1c1ccc(/C=C(\C#N)C(=O)Nc2ccc(Cl)cc2)o1 (stereo not given) | -1 | 10 | 0 | 12 | 1 | -4 | / | /
O=C(Nc1cccc(-n2cnnn2)c1)c1cc(Cl)nc(Cl)c1 | 1 | 0 | -1 | -1 | 7 | -2 | / | /
COc1ccc(/C=C/c2cc[n+](C(=O)Cc3ccccc3)cc2)cc1 | 26* | -3 | 2 | 1 | -7 | 2 | 7 | 8
CCOC(=O)N1CCN(c2cc(NCCC(=O)O)c3c4c(onc24)-c2ccccc2C3=O)CC1 | 137* | -3 | 9 | 24 | 3 | 5 | 185* | 152*
O=C(Nc1ccc(N2CCOCC2)cc1)c1cc2ccccc2o1 | 3 | -1 | 4 | -2 | -9 | 5 | / | /
CC(=O)c1cccc(-c2ccc3c(=O)[nH]c(Nc4ccccc4)cc3c2)c1 | 30* | 3 | 5 | -1 | 1 | 0 | 59* | 71*
CCOc1ccc(Br)cc1S(=O)(=O)Nc1nc(CN2CCOCC2)nc2sc(C)c(C)c12 | 31* | 3 | 4 | 1 | 0 | 7 | 27* | 35*
O=[N+]([O-])c1ccc(O)c(Nc2ncnc3ccccc23)c1 | -5 | 42 | -5 | 4 | -15 | 7 | / | /
N#Cc1c(N2CCSCC2)nsc1-c1ccccc1Cl | / | 1 | / | 8 | -3 | -3 | / | /
CN1CCc2c(sc3nc(SCC(=O)NCc4ccco4)n(-c4ccccc4)c(=O)c23)C1 | 30* | 1 | 5 | 2 | -5 | -3 | 38* | 51*
Cc1cc(/C=C2/C(=O)NN(c3ccccc3)C2=O)c(C)n1-c1ccc(O)cc1 | 0 | -3 | -2 | 6 | -1 | -3 | / | /
O=C(O)c1cc(Cl)ccc1-c1ccc(/C=C/c2cc(C(F)(F)F)[nH]c(=O)n2)o1 | 62* | 205* | 13 | 448* | i | -2 | 85* | 91*
Nc1nc2c(c(=O)[nH]1)CN(Cc1ccccc1)CC2 | 2 | -1 | -9 | -1 | 0 | 4 | / | /
Cc1cccc(NC(=O)COc2cccc3c2CCNC3=O)c1 | / | 0 | / | / | / | / | / | /
CCCN1C(=O)/C(=C/c2c(NCCCOC(C)C)nc3c(C)cccn3c2=O)SC1=S | 121* | 191* | -2 | 12 | -21 | 0 | 116* | 129*
SMILES | TPT1 inh | CRFBP-R2 agonist | IDE inh | cardiac RTF act | RTF Ca sens inh | IDE cell activ | TPT1 inh confirm | RNase T1 counter
Cc1ccc(C(=O)CSc2cc(C)[nH]c(=O)n2)cc1 | 28* | 0 | 3 | -3 | -2 | 0 | 39* | 47*
CCCCCc1cc(O)c2c(C)cc(=O)oc2c1 | -3 | 12 | -1 | 3 | -3 | 1 | / | /
Cc1ccc(C(C)NC(=O)/C(C#N)=C\c2c(C)[nH]c3ccccc23)cc1 (stereo not given) | 2 | 11 | -2 | -3 | 0 | 2 | / | /
COc1cc(OC)c(OC)cc1/C=N/Nc1ncnc2c1[nH]c1ccccc12 | 2 | -1 | 8 | -9 | 1 | -5 | / | /
N=C1/C(=C\c2ccc(-c3cccc(Cl)c3)o2)C(=O)N=C2SC=C(c3ccccc3)N12 | 60* | 4 | 7 | -6 | -3 | -4 | 44* | 56*
CC1N(C)c2cccc3cccc(c23)N1C | 32* | -4 | 2 | 5 | -14 | 5 | 6 | 7
Cc1cccc(NC(=O)CCN2C(=O)c3ccccc3S2(=O)=O)c1C | 1 | -2 | -2 | -3 | -5 | 6 | / | /
COc1ccccc1N/C=C/c1onc(C)c1[N+](=O)[O-] | 113* | 89* | 5 | 2 | -2 | 0 | 97* | 105*
CCc1ccccc1NC(=O)NNC(=O)CCc1ccc(OC)cc1 | / | 0 | / | 0 | -6 | 3 | / | /
CSc1nsc(/C=C/Nc2ccc(O)cc2C)c1C#N | 26* | 1 | 1 | 6 | -11 | -9 | 22 | 33*
Cn1nc(C(=O)NNC(=O)c2ccccc2Br)c2ccccc2c1=O | / | 0 | / | -4 | -5 | 3 | / | /
CCOC(=O)C(=O)N1CCN(c2nc(-c3ccc(Cl)cc3)cs2)CC1 | -3 | 0 | 8 | 4 | 0 | -8 | / | /
N#C/C(=C/c1ccc(N2CCCCCC2)o1)c1ccc(F)cc1 | 158* | 6 | 2 | 4 | -16 | -10 | 182* | 168*
